Compounds with a hit are over-represented: about 3.1% of the library has one in this group of screens.
PLK1 PBD inh – inhibitors of human PLK1 polo-box domain binding; Potency, µM, inactives show max response, negative = inhibition, hits mostly inhibitors; P53350; 360,000 tested, 2.8% active; Plk1 PBD binding of FITC phosphopeptide, fluorescence polarization; also: potency is read from the fitted curve at half-maximal effect; series mostly up to about 57 µM; % is scaled to controls: 0 for no effect and ±100 for the full control effect; nearly all actives have a fitted effect of over 65% in size
Vif-APOBEC3F blk – inhibitors of Vif-A3F interaction. HeLa A3F-eYFP + Vif (tagged APOBEC3F with the HIV-1 protein that degrades it), YFP fluorescence increase. Potency, µM (doses to about 46.1 µM), for the others: at the top dose activity, negative = active. 390,000 tested, 0.2% active. AID 602313; also: potency is read from the fitted curve at half-maximal effect; % of control where 0% means no effect; nearly all actives have a fitted effect of over 65% in size
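Fluorescence increase (Ex 488/Em 500-530) after overnight compound treatment at 37 deg C flags inhibition of Vif-driven A3F-eYFP loss in stable HeLa A3F-eYFP/Vif cells seeded overnight beforehand.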
Vif-APOBEC3G blk – blocks the Vif interaction with human APOBEC3G; 410,000 tested, 0.076% active; HeLa A3G-eYFP + Vif (tagged APOBEC3G with the HIV-1 protein that degrades it), YFP fluorescence, overnight; AID 602310; Potency, µM (doses to about 46.1 µM), inactives show at the highest dose activity, negative = active, actives largely listed as inhibitors; also: potency is read from the fitted curve at half-maximal effect; % is scaled to controls: 0 for no effect and ±100 for the full control effect; nearly all actives have a fitted effect of over 60% in size
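Read-out is eYFP fluorescence (Ex 488/Em 500-530) from Vif-expressing HeLa A3G-eYFP cells; more signal means A3G escaped Vif-mediated degradation. Cells plated overnight, compound pinned in, incubated overnight at 37 deg C.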
VDR inh – blocks the human vitamin D receptor. P11473. VDR-SRC2-3 peptide fluorescence polarization, 2 h. Potency, µM, without a hit: max response, negative = inhibition, usual class: inhibitors. 400,000 tested, 0.93% active; also: potency is read from the fitted curve at half-maximal effect; % is scaled to controls: 0 for no effect and ±100 for the full control effect
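Measured by FP: displacement of SRC2-3 coactivator peptide from VDR by library compounds, following a two-hour ambient incubation.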
TSHR antagonist – antagonists of human thyroid stimulating hormone receptor | P16473 | TSHR-expressing cells, TSH-stimulated cAMP HTRF, 2 h; active compounds read low | activity change, negative = inhibition, % at 11.5 µM | 330,000 tested, 0.2% active | AID 504810;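 active = activity change below a set negative limit, meaning inhibition stronger than a set level, cut at about -70% in these data; inconclusive = activity change between two set negative limits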; also: % is scaled to controls: 0 for no effect and ±100 for the full control effect
Target sequence (P16473 whole entry, looked up): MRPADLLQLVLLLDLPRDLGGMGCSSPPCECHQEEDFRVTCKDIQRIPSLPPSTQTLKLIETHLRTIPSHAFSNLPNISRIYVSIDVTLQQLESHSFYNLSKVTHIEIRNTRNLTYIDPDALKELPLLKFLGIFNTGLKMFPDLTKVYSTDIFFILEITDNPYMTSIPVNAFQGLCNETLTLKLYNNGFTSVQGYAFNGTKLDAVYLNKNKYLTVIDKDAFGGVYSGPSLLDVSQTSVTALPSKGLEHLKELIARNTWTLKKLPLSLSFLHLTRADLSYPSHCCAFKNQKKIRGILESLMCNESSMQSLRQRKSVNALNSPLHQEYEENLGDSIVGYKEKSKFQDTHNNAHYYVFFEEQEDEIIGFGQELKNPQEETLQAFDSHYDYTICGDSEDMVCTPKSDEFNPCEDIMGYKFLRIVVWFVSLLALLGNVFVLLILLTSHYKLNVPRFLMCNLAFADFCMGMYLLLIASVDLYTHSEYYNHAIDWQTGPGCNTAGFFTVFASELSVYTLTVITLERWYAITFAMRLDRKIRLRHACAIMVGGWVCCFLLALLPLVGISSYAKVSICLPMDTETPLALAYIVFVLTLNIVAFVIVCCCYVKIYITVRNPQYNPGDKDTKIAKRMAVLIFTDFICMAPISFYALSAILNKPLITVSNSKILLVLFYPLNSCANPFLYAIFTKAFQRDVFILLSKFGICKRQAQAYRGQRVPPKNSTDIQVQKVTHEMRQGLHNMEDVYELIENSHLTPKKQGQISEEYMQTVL
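Competitive HTRF cAMP read-out (cryptate anti-cAMP antibody, cAMP-d2; 30 min, room temperature) in freshly harvested TSHR cells. Compounds added before TSH at EC80 (4nM final), followed by 2 hours' incubation at 37 deg C.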
Starred values were filed as active, the others as inactive; ! = not confirmed by another sample. Unless noted, calls follow the shape of the dose curve; as a rule, active = well fitted curve in the direction sought with a large enough effect; inconclusive = small, poorly fitted or top-dose-only effect, or another doubt; inactive = no such curve, though single readings can be large; an effect the other way counts as inactive or inconclusive.

How did CCOc1cc(CNCc2ccc(C(=O)O)cc2)ccc1OC do in these assays?
PLK1 PBD inh: -15%; Vif-APOBEC3F blk: 2%; Vif-APOBEC3G blk: -5%; VDR inh: 14%; TSHR antagonist: 20

How did Clc1nc(NCC2CCCO2)c2[nH]cnc2n1 (stereo not given) do in these assays?
Vif-APOBEC3G blk: 0%; VDR inh: -26%

How did N#Cc1c(C(F)(F)F)cc(-c2cccs2)nc1SCc1ccccc1F do in these assays?
Vif-APOBEC3F blk: -16%; Vif-APOBEC3G blk: 6%; VDR inh: -3%

What do the screens show for `COc1ccc(C2/C=C\CN(C(=O)CC(C)(C)C)C(C)C(=O)N2Cc2ccc(F)cc2)cc1` (stereo not given)?
Vif-APOBEC3G blk: -1%; VDR inh: inconclusive

How did O=C1C2C(c3ccccc3)C=CC(c3ccccc3)C2C(=O)N1CCO (stereo not given) do in these assays?
PLK1 PBD inh: 2%; Vif-APOBEC3F blk: -1%; Vif-APOBEC3G blk: 0%; VDR inh: 4%; TSHR antagonist: -11

What do the screens show for `Cc1ccc(S(=O)(=O)Nc2ccc(O)c(Sc3ncn[nH]3)c2)cc1`?
PLK1 PBD inh: -7%; Vif-APOBEC3F blk: -10%; Vif-APOBEC3G blk: 1%; VDR inh: 3%; TSHR antagonist: -3

Results for O=C(Cc1ccc2c(c1)CCCC2)Nc1ccccc1Br ?
PLK1 PBD inh: 24µM*; Vif-APOBEC3F blk: -1%; Vif-APOBEC3G blk: -2%; VDR inh: -22%; TSHR antagonist: -9

How did c1ccc2c(c1)OCC(c1nnc3sc(-c4ccc5c(c4)OCO5)nn13)O2 (stereo not given) do in these assays?
PLK1 PBD inh: 6.7µM*; Vif-APOBEC3F blk: 4%; Vif-APOBEC3G blk: 1%; VDR inh: inconclusive; TSHR antagonist: -6

How did COc1ccc(Cn2c(=O)c3cccnc3n(Cc3cccc(F)c3)c2=O)cc1 do in these assays?
Vif-APOBEC3F blk: -2%; Vif-APOBEC3G blk: -3%; VDR inh: -12%

How did NS(=O)(=O)c1ccc(CNC(=O)CCCSc2ccccc2)cc1 do in these assays?
PLK1 PBD inh: 30µM*; Vif-APOBEC3F blk: 9%; Vif-APOBEC3G blk: -4%; VDR inh: -7%; TSHR antagonist: 6

What do the screens show for `CCC1C(=O)CC2CCN3C(=O)CCC1C23` (stereo not given)?
Vif-APOBEC3G blk: -4%; VDR inh: -21%

How did Cn1c2cc(B(O)O)sc2c2cnn(Cc3c(F)cccc3Cl)c(=O)c21 do in these assays?
TSHR antagonist: -22

What do the screens show for `Nc1ccc(N2CCCCC2)c2nonc12`?
PLK1 PBD inh: -28%; Vif-APOBEC3F blk: inconclusive; Vif-APOBEC3G blk: -18%; VDR inh: 20µM*; TSHR antagonist: 21

What do the screens show for `Cc1ccc(NS(=O)(=O)c2cc([N+](=O)[O-])ccc2NNC(=S)Nc2cc(C)ccc2C)c(C)c1`?
PLK1 PBD inh: inconclusive; Vif-APOBEC3F blk: -1%; Vif-APOBEC3G blk: -9%; VDR inh: inconclusive; TSHR antagonist: 16

Results for CC(C)C[C@H](NC(=O)CCn1nnc2ccccc2c1=O)C(=O)O ?
PLK1 PBD inh: 19µM*; Vif-APOBEC3F blk: 1%; Vif-APOBEC3G blk: 3%; VDR inh: -11%; TSHR antagonist: -3

What do the screens show for `N#C/C(=C\c1ccc(-c2ccccc2C(=O)O)o1)c1nc2ccccc2[nH]1`?
PLK1 PBD inh: inconclusive; Vif-APOBEC3F blk: 22µM*!; Vif-APOBEC3G blk: -9%; VDR inh: inconclusive; TSHR antagonist: -6

Results for COc1cc(/C=C(\C#N)c2nc3ccccc3n2C)cc(OC)c1OC ?
Vif-APOBEC3F blk: -1%; Vif-APOBEC3G blk: 1%; VDR inh: -11%

How did COc1ccccc1NC(=O)CCC(=O)Nc1cc(OC)c(NC(=O)c2cccs2)cc1OC do in these assays?
PLK1 PBD inh: 27µM*; Vif-APOBEC3F blk: 5%; Vif-APOBEC3G blk: 5%; VDR inh: inconclusive; TSHR antagonist: -7

Results for CCc1cc(=O)[nH]c(SCc2nc(-c3cccc(Cl)c3)no2)n1 ?
Vif-APOBEC3F blk: 6%; Vif-APOBEC3G blk: 1%; VDR inh: 6%

Results for C=C(C)[C@]12C[C@@H](C)[C@@]34OC(Cc5ccccc5)(O[C@@H]1[C@@H]3C=C(COC(=O)Cc1cc(OC)c(O)cc1I)C[C@]1(O)C(=O)C(C)=C[C@@H]41)O2 ?
VDR inh: 3%

What do the screens show for `CC(=O)Nc1ccc(/C=C/c2ccccn2)cc1`?
Vif-APOBEC3G blk: 3%

Results for COc1ccc(NC(=S)NCCN2CCC(C)CC2)cc1Cl ?
PLK1 PBD inh: 11µM*; Vif-APOBEC3F blk: 1%; Vif-APOBEC3G blk: 3%; VDR inh: inconclusive; TSHR antagonist: -23

How did CCc1ccccc1NC(=O)c1sc2nc(C)cc(C)c2c1N do in these assays?
PLK1 PBD inh: 24µM*; Vif-APOBEC3F blk: -6%; Vif-APOBEC3G blk: -7%; VDR inh: inconclusive; TSHR antagonist: 5

Results for CS/C(=N/S(=O)(=O)c1ccc(C)cc1)c1ccccc1 ?
PLK1 PBD inh: inconclusive; Vif-APOBEC3F blk: -2%; Vif-APOBEC3G blk: -9%; VDR inh: -7%; TSHR antagonist: 16

How did CC[C@H](C)[C@H](NC(=O)[C@@H](NC(=O)[C@@H](NC(=O)[C@H](CCC(=O)O)NC(=O)[C@H](CCC(=O)O)NC(=O)[C@H](CCC(=O)O)NC(=O)[C@H](C)NC(=O)[C@@H](N)CC(C)C)C(C)C)C(C)C)C(=O)N[C@@H](CCCNC(=N)N)C(=O)N[C@@H](CO)C(=O)N[C@@H](C)C(=O)N[C@@H](CC(N)=O)C(=O)N[C@@H](Cc1ccccc1)C(=O)N[C@H](C(=O)N[C@@H](CC(=O)O)C(=O)N[C@@H](CC(N)=O)C(=O)O)[C@@H](C)O do in these assays?
VDR inh: 18%

What do the screens show for `CCOC(=O)COc1c(OC)cc(Cl)cc1C1NC(=O)NC(C)=C1C(C)=O` (stereo not given)?
PLK1 PBD inh: -3%; Vif-APOBEC3F blk: 0%; Vif-APOBEC3G blk: 0%; VDR inh: 2%; TSHR antagonist: -4

Results for Nc1nc(N)c2[nH]c(=S)[nH]c2n1 ?
PLK1 PBD inh: 24µM*; Vif-APOBEC3F blk: 7%; Vif-APOBEC3G blk: -5%; VDR inh: -15%

How did CCCCN=Cc1sc2ccc(OCC)cc2c1O do in these assays?
PLK1 PBD inh: 27µM*; Vif-APOBEC3F blk: 1%; Vif-APOBEC3G blk: -2%; VDR inh: inconclusive; TSHR antagonist: 1

Results for CC(=O)Nc1ccc(Sc2ccc([N+](=O)[O-])o2)cc1 ?
PLK1 PBD inh: 21µM*; Vif-APOBEC3F blk: inconclusive; Vif-APOBEC3G blk: inconclusive; VDR inh: inconclusive

What do the screens show for `O=C(NCCc1ccc(Cl)cc1)C1COc2ccccc2C1` (stereo not given)?
Vif-APOBEC3F blk: 2%; Vif-APOBEC3G blk: 6%; VDR inh: 2%

Results for COc1ccc(/C=C/C(=O)c2ccc([N+](=O)[O-])o2)cc1 ?
PLK1 PBD inh: -21%; Vif-APOBEC3F blk: -2%; Vif-APOBEC3G blk: inconclusive; VDR inh: -16%; TSHR antagonist: -8

What do the screens show for `O=C(N/N=C/c1ccc(O)cc1)c1[nH]c2ccc(Br)cc2c1-c1ccccc1`?
PLK1 PBD inh: -3%; Vif-APOBEC3F blk: 7%; Vif-APOBEC3G blk: inconclusive; VDR inh: 5%; TSHR antagonist: 5

Results for Cc1cc(C(=O)Nc2sc3c(c2C#N)CCC(C)C3)no1 (stereo not given) ?
PLK1 PBD inh: -21%; Vif-APOBEC3F blk: -22%; Vif-APOBEC3G blk: -26%; VDR inh: -12%; TSHR antagonist: -5

How did CCN1CCN(Cc2ccc(NC(=O)c3ccc(C)c(/C=C/c4cnc(Nc5cc(N6CCNCC6)nc(C)n5)cn4)c3)cc2C(F)(F)F)CC1 do in these assays?
PLK1 PBD inh: 59%; Vif-APOBEC3F blk: 32µM*; Vif-APOBEC3G blk: inconclusive; VDR inh: 25%; TSHR antagonist: 0

What do the screens show for `COc1cc(-c2nnc3sc(Cc4ccccc4)nn23)cc(OC)c1OC`?
PLK1 PBD inh: 27µM*; Vif-APOBEC3F blk: -5%; Vif-APOBEC3G blk: -4%; VDR inh: -16%; TSHR antagonist: 0

Screening results: PubChem, National Center for Advancing Translational Sciences (NCATS)
